Bioassay records deposited in PubChem BioAssay by National Center for Advancing Translational Sciences (NCATS).
TRHR agonist: qHTS for Small Molecule Agonists and Allosteric Enhancers of Human TRH Receptor: Primary Screen for Agonists; Thyrotropin-releasing hormone receptor (Homo sapiens), P34981; TRHR cells, calcium flux fluo-8, FDSS agonist mode; activation, % at 2 µM; 360,000 tested, 0.18% active; further: 0% is about no effect
Target sequence (P34981 whole entry, looked up): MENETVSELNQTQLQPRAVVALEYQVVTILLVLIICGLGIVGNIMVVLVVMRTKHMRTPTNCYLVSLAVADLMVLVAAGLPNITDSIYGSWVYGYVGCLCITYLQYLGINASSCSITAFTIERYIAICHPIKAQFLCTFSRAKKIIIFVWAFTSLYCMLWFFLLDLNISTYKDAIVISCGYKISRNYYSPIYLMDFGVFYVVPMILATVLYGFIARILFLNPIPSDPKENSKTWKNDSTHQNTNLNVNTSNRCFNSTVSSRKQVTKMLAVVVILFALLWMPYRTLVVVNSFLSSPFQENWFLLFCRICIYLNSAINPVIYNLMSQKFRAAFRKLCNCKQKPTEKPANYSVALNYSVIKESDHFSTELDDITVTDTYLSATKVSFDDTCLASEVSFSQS
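Agonist-mode FDSS calcium read (Ex 480/Em 530, 1 s cycles) in 1536-well TRHR cells with fluo-8 dye, after 10-cycle baseline and 23 nL compound addition; TRH at EC20 (10 nM final) added afterwards for the enhancer phase.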
D1 PAM: Potentiators of Human D1 Dopamine Receptor: qHTS; HEK293 TREx D1 cells, calcium flux, dopamine EC20 potentiation; potentiation, % at 10 µM; 360,000 tested, 0.036% active; AID 504651, 2011; in the data active means potentiation above about 30%; further: 0% is about no effect
TRHR enhancer: qHTS for Small Molecule Agonists and Allosteric Enhancers of Human TRH Receptor: Primary Screen for Enhancers | TRHR cells, fluo-8 calcium fluorescence, EC20 TRH enhancement | 360,000 tested, 0.66% active | enhancement, % at 2 µM | Thyrotropin-releasing hormone receptor (Homo sapiens), P34981 | AID 493056, 2011; in the data active means enhancement above about 30%; further: 0% is about no effect
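TRHR-expressing cells loaded with fluo-8 calcium dye were read kinetically (ex 480/em 530) during compound addition, then stimulated with an EC20 of TRH (10 nM final). Enhancement of the Gq-mediated intracellular calcium response was scored.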
D1 antagonist: Antagonist of Human D 1 Dopamine Receptor: qHTS; 360,000 tested, 3.2% active; activity change, negative = inhibition, % at 10 µM; HEK293 TREx D1 cells, calcium flux, dopamine EC80; hits give low values; in the data active means activity change below about -30%; further: on the % scale 0 is the no-effect control and ±100 the full control effect
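HEK293 T-REx cells expressing inducible, force-coupled D1 receptor; no-wash Ca dye, 30–90 min RT. Cmpd → 180 s read at 1 Hz → EC80 DA → 180 s read.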
D1 ag: Allosteric Agonists of the Human D1 Dopamine Receptor: qHTS | D(1A) dopamine receptor (Homo sapiens), P21728 | HEK293 T-REx D1 cells, calcium flux, agonist mode | activation, % at 2 µM | 360,000 tested, 1% active; further: 0% is about no effect
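Tetracycline-induced HEK293 TREx D1 cells, force-coupled to calcium signalling, were dye-loaded with a no-wash calcium kit. Compound was pin-added after a 10 s baseline. Fluorescence was read kinetically at 1 cycle/s for 180 s, with calcium rises flagged as agonism.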
An asterisk follows results filed as active. Rows were chosen to be rich in hits. Some 4.7% of all compounds tested hit in one or more screens of this group. Unless noted, no stated cut-off is given here; in the data, active means activation above about 30%; inactive means the rest.

What do the screens show for `CCc1cc(=O)oc2cc(O[C@@H]3O[C@H](CO)[C@@H](O)[C@H](O)[C@H]3O)c(Cl)cc12`?
TRHR agonist: 1; D1 PAM: -3; TRHR enhancer: 33*; D1 antagonist: 26; D1 ag: 3

How did CCOC(=O)N1CCN(C(=O)c2oc3ccc(S(=O)(=O)N4CCOCC4)cc3c2C)CC1 do in these assays?
TRHR agonist: -1; D1 PAM: -9; TRHR enhancer: 34*; D1 antagonist: -18; D1 ag: 25

Results for CS(=O)(=O)N1CCc2cc(C(=O)NC3CC3)ccc21 ?
TRHR agonist: 0; D1 PAM: -3; TRHR enhancer: -7; D1 antagonist: -37*; D1 ag: 4

What do the screens show for `CCCN1CCN(CCNC(=O)Nc2cc(C)ccc2OC)CC1`?
TRHR agonist: 0; D1 PAM: -1; TRHR enhancer: 1; D1 antagonist: 8; D1 ag: 0

Results for CC1CCN(S(=O)(=O)c2nnc(NC(=O)c3cccc(Br)c3)s2)CC1 ?
TRHR agonist: 0; D1 PAM: 0; TRHR enhancer: -1; D1 antagonist: 10; D1 ag: 1

What do the screens show for `O=C(c1ccccc1Cl)N1CCCCC1CCN1CCOCC1` (stereo unspecified)?
TRHR agonist: 1; D1 PAM: -2; TRHR enhancer: 1; D1 antagonist: -7; D1 ag: 0

Results for Cc1oc(C(=O)Nc2ccc(O)cc2)cc1COc1ccccc1 ?
TRHR agonist: -1; D1 PAM: -5; TRHR enhancer: 4; D1 antagonist: -32*; D1 ag: 5

What do the screens show for `Cc1ccccc1NC(=O)c1ccc(NS(=O)(=O)c2cc(C(C)(C)C)cc(C)c2C)cc1`?
TRHR agonist: 0; D1 PAM: -5; TRHR enhancer: 0; D1 antagonist: -85*; D1 ag: 0

Results for N#C/C(=C\c1ccc(N2CCOCC2)o1)C(=O)Nc1ccc(O)cc1 ?
TRHR agonist: 17; D1 PAM: 3; TRHR enhancer: 2; D1 antagonist: -23; D1 ag: 41*

How did CC1CCC2(CC1)NC(=O)N(CC(=O)NC(C)c1ccc(F)c(F)c1)C2=O (stereo unspecified) do in these assays?
TRHR agonist: 0; D1 PAM: -4; TRHR enhancer: 1; D1 antagonist: -35*; D1 ag: 1

What do the screens show for `Cc1cc(Cl)ccc1NS(=O)(=O)c1c(C(=O)N2CCC(C)CC2)c(C)n(C)c1C`?
TRHR agonist: 1; D1 PAM: 0; TRHR enhancer: -6; D1 antagonist: 2; D1 ag: -1

How did O=C(CSc1nc2ccccc2[nH]1)Nc1ccc(F)cc1 do in these assays?
TRHR agonist: 0; TRHR enhancer: -3; D1 antagonist: -6; D1 ag: 2

What do the screens show for `CCOC(=O)/C(C(=Nc1ccccc1)Nc1ccccc1)=C(\C)O`?
TRHR agonist: 0; D1 PAM: -5; TRHR enhancer: -3; D1 antagonist: -6; D1 ag: 3

What do the screens show for `CC(C)N(C)Cc1cn(C)nc1-c1ccc(Oc2ccccc2)cc1`?
TRHR agonist: 0; D1 PAM: -3; TRHR enhancer: 36*; D1 antagonist: 5; D1 ag: 2

How did COc1ccc(C(=O)C2CCCN(Cc3ccc(C#CCCO)cc3)C2)cc1F (stereo unspecified) do in these assays?
TRHR agonist: -1; D1 PAM: -3; TRHR enhancer: 1; D1 antagonist: -37*; D1 ag: 27

What do the screens show for `Cc1cc2nc(-c3cccc(NC(=O)CSc4ccc(Cl)cc4)c3)oc2cc1C`?
TRHR agonist: 0; D1 PAM: -3; TRHR enhancer: -1; D1 antagonist: 25; D1 ag: 0

How did CC(=O)c1ccc(Nc2c3c(nc4ccccc24)CCCC3)cc1 do in these assays?
TRHR agonist: 0; D1 PAM: -11; TRHR enhancer: 0; D1 antagonist: -42*; D1 ag: 4

Results for COc1ccc2c(c1)O/C(=C\c1ccccc1C)C2=O ?
TRHR agonist: 0; D1 PAM: 1; TRHR enhancer: -4; D1 antagonist: 15; D1 ag: 3

What do the screens show for `Cc1nc2sc(C(=O)N(C)Cc3ccccc3)c(NC(=O)c3ccccc3)c2c(C)c1Cl`?
TRHR agonist: -1; D1 PAM: 0; TRHR enhancer: -3; D1 antagonist: 39; D1 ag: 4

What do the screens show for `COc1cc(OC)cc(C(=O)NC(C(=O)Nc2ccc3c(c2)OCO3)C(C)C)c1` (stereo unspecified)?
TRHR agonist: 1; TRHR enhancer: 0; D1 antagonist: -9; D1 ag: 3

Results for CCN(CC(=O)NCc1ccc(Cl)cc1)C(=O)/C=C/c1ccccc1 ?
TRHR agonist: 0; D1 PAM: 2; TRHR enhancer: -6; D1 antagonist: -31*; D1 ag: 0

How did COC(C(=O)Nc1ccc(S(=O)(=O)Nc2c(C)cccc2C)cc1)c1ccccc1 (stereo unspecified) do in these assays?
TRHR agonist: 2; D1 PAM: -1; TRHR enhancer: -5; D1 antagonist: 8; D1 ag: 35*

What do the screens show for `COCCNC(=S)N(CCc1c(C)[nH]c2ccc(F)cc12)Cc1cccs1`?
TRHR agonist: 1; D1 PAM: -2; TRHR enhancer: -7; D1 antagonist: -38*; D1 ag: 15

What do the screens show for `O=[S+]([O-])(c1ccc(N2CCOCC2)nc1)N1CCN([S+](=O)([O-])c2c(F)cccc2F)CC1`?
TRHR agonist: 1; D1 PAM: 1; TRHR enhancer: -2; D1 antagonist: -2; D1 ag: 4

How did COc1cc2cc(CNc3ccccc3)c(=O)n(CC(=O)Nc3cc(C)cc(C)c3)c2cc1OC do in these assays?
TRHR agonist: 34*; D1 PAM: -1; TRHR enhancer: 0; D1 antagonist: 15; D1 ag: 16

How did O=C(Nc1ccc(OC(F)F)cc1)Nc1cccc(C(F)(F)F)c1 do in these assays?
TRHR agonist: 4; D1 PAM: -5; TRHR enhancer: -11; D1 antagonist: -38*; D1 ag: 19

Results for CCOc1ccc(NC(=O)N(Cc2cn(CC)c3ccccc23)C2CCCCCC2)cc1 ?
TRHR agonist: -2; D1 PAM: -1; TRHR enhancer: -5; D1 antagonist: -16; D1 ag: 30

Results for O=C(CSC1=Nc2ccccc2N=C(c2ccc(F)cc2)C1)NCc1ccccc1 ?
TRHR agonist: 2; D1 PAM: -1; TRHR enhancer: 3; D1 antagonist: 8; D1 ag: 1

How did O=[S+]([O-])(c1ccc2c(c1)OCCO2)N1CCN([S+](=O)([O-])c2c(F)cc(O)cc2F)CC1 do in these assays?
TRHR agonist: 1; D1 PAM: -4; TRHR enhancer: -4; D1 antagonist: -24; D1 ag: 2
